Screens (PubChem BioAssay)
Only some compounds are listed: those with a hit (about 8.2% of all), similar ones and a draw of the others.
MCF10A rerep = DNA re-replication induction in MCF 10a cells. MCF 10A DNA re-replication, Hoechst nuclear intensity, 48 h. Potency, µM (titrated, usually from 46.1 µM), without a hit: top-dose activity, positive = re-replication, most hits filed as activators. hit rate 2.9% among 350,000. AID 624296; further: % of control where 0% means no effect; nearly all actives have a fitted effect of over 50% in size
KB-V1 cytotox = kills drug-selected multidrug resistant KB-V1 cells. hit rate 3.4% among 400,000. Potency, µM (series often up to 46.1 µM), actives largely listed as cytotoxic. KB-V1 MDR cells viability, CellTiter-Glo, 72 h; further: on the % scale 0 is the no-effect control and ±100 the full control effect; nearly all actives have a fitted effect of over 60% in size
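Cytotoxicity via CellTiter-Glo luminescence after 72 h compound exposure at 37 degrees C. Cells: drug-selected KB-V1 line, DMEM phenol-red free plus 10% FBS. Compounds tested at multiple concentrations; normalized data fitted to concentration-effect curves.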
ELG1 repair inh = ELG1-dependent DNA repair inhibition | HEK293T ELG1-luciferase reporter, luminescence, 16 h; DNA damage induced by 5-fluorouridine | Potency, µM (titrated, usually from 46.1 µM), for the others: at the top dose activity change, negative = inhibition, most hits filed as inhibitors | hit rate 2.3% among 330,000 | AID 504467; further: on the % scale 0 is the no-effect control and ±100 the full control effect; nearly all actives have a fitted effect of over 55% in size
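5-Fluorouridine DNA damage + compound/DMSO, 2,000 cells/well, 16 h, 37 °C/5% CO2. ONE-Glo, 30 min RT, luminescence. Readout = decrease in reporter signal.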
SW480 rereplic = induces DNA re-replication in SW480 colon adenocarcinoma cells; Potency, µM (series often up to 46.1 µM), without a hit: at the highest dose re-replication activation, usual class: activators; hit rate 1.8% among 340,000; SW480 DNA re-replication, Hoechst DNA content imaging, 48 h; further: % of control where 0% means no effect; nearly all actives have a fitted effect of over 55% in size
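SW480 cells exposed to compounds for 48 hr at 37 C, 5% CO2, then Hoechst-stained 40 min. Nuclear DNA content imaged by fluorescence scanning (405 nm excitation, 500-530 nm emission); re-replication scored as increased high-intensity nuclei.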
KB-3-1 cytotox = KB-3-1 parental cell cytotoxicity; KB-3-1 viability, CellTiter-Glo ATP luminescence, 72 h; hit rate 1.4% among 400,000; Potency, µM (titrated, usually from 46.1 µM), usual class: cytotoxic; AID 1347075; further: on the % scale 0 is the no-effect control and ±100 the full control effect; nearly all actives have a fitted effect of over 60% in size
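Cytotoxicity measured as CellTiter-Glo luminescence after 72 h at 37 C. Compound titrations were pinned onto drug-naive KB-3-1 parental adenocarcinoma cells grown in DMEM with 10% FBS, and normalized data fitted to concentration-response curves.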
Active calls of the source: *; i = inactive; ? = inconclusive; · = no result given; [ ] = another dose, or the depositor's remark. The call rests on the fitted dose curve; in most records, active means well fitted curve in the direction sought with a large enough effect; inconclusive means small, poorly fitted or top-dose-only effect, or another doubt; inactive means no such curve, though single readings can be large; an effect the other way counts as inactive or inconclusive. Potency means the concentration at half of the fitted maximal effect.

SMILES	MCF10A rerep	KB-V1 cytotox	ELG1 repair inh	SW480 rereplic	KB-3-1 cytotox
O=S(=O)(Nc1cccc(-n2cnnn2)c1)c1ccccc1F	-5%	?	16%	-14%	i
COc1ccccc1CN(Cc1cc2cc3c(cc2[nH]c1=O)OCCO3)Cc1nnnn1Cc1ccco1	7%	i	21µM*	4%	i
CCCCCn1cnc2c(sc3nc4c(cc32)CSC(C)(C)C4)c1=O	-51%	15µM*	?	-75%	i
COc1ccccc1N(C)C	·	i	·	·	i
O=C(CCCCCn1c(=O)[nH]c2ccccc2c1=O)NCCCN1CCN(c2ccccc2F)CC1	7%	?	23µM*	-15%	i
O=S1(=O)N=C(Nc2ccc(N3CCOCC3)cc2)c2ccccc21	-1%	i	12%	-9%	i
O=C(NC1CCN(Cc2ccc(Cl)cc2)CC1)c1cn(-c2ccccc2)nc1-c1cccnc1	21µM*	i	0%	6%	?
CC(=O)Oc1ccc(C(=O)Nc2ccccc2NC(=O)c2ccc(OC(C)=O)cc2)cc1	8%	i	0%	-8%	i
CCCCCc1c(-c2ccccc2)ncn1CCc1ccccc1OC	·	15µM*	·	·	?
COc1ccc(Cl)cc1NC(=O)c1c(C(=O)Nc2cccc(C)c2C)sc2nc(C)cc(=O)n12	·	?	·	·	i
COc1ccc(CNc2nc3ccccc3s2)cc1OC	13%	i	?	7%	i
O=C(/C=C/c1ccccc1)CCN1CCOCC1	?	?	·	8.2µM*	?
Cc1ccc(S(=O)(=O)c2nc(S(C)(=O)=O)sc2N2CCCCCC2)cc1	4%	6.5µM*	4%	-7%	i
CCOC(=O)N1CCC(NC(=O)c2cc3c(-c4ccc(OC)c(OC)c4)nn(C)c3s2)CC1	?	?	7.3µM*	-5%	i
C[C@@H]1CN([C@@H](C)CO)C(=O)c2cc(NC(=O)C3CCCCC3)ccc2O[C@@H](C)CCCCO[C@H]1CN(C)S(=O)(=O)c1ccc(Cl)cc1	·	i	·	·	i
C[C@@H]1O[C@H](C2CCCC2)Cc2[nH]c(=S)[nH]c(=O)c21	·	?	·	·	16µM*
COc1ccc(-c2cc(C(F)(F)F)nc(NCc3ccco3)n2)cc1OC	13%	2.3µM*	?	4%	i
COc1ccc(NC(=O)Cn2c(=O)n(Cc3ccco3)c(=O)c3cc(OC)c(OC)cc32)cc1	·	?	·	·	i
COc1ccc(OC)c(NS(=O)(=O)c2ccc(-c3cc(C)no3)s2)c1	·	?	·	·	4.6µM*
COc1cccc(C(=O)CN2C3=NCCCN3c3ccccc32)c1	-2%	i	-29%	-2%	i
CC1=Nc2cc(C(=O)O)ccc2Sc2ccc(Br)cc21	?	i	-4%	-14%	i
CCSc1nc(-c2ccc(Cl)cc2)nc2c1Cc1c(CO)cnc(C)c1O2	·	?	·	·	i
COc1cc(N=Nc2ccc(Br)cc2)cc(C=O)c1O	·	15µM*	·	·	?
Cc1ccc2nc(N3CCN(C(=O)c4cccs4)CC3)c(C#N)cc2c1	?	?	-29%	13%	i
NC(=O)c1c(NC(=O)C2COc3ccccc3O2)sc2c1CCN(Cc1ccccc1)C2 (stereo not drawn)	23µM*	?	13%	?	?
SMILES	MCF10A rerep	KB-V1 cytotox	ELG1 repair inh	SW480 rereplic	KB-3-1 cytotox
Cc1c(NC(=O)c2ccccc2NS(=O)(=O)c2ccc(Br)cc2)c(=O)n(-c2ccccc2)n1C	13%	23µM*	-1%	4%	i
CCOc1ccccc1NC(=O)Cc1coc2c(C)c(C)ccc12	·	?	·	·	i
Cc1onc(-c2c(F)cccc2Cl)c1C(=O)Nc1cccc(Cn2cccn2)c1	-8%	21µM*	?	4%	i
COc1ccc(Cl)cc1NS(=O)(=O)c1ccc(OC)c(OC)c1	1%	16µM*	-8%	-6%	i
O=C(COC(=O)c1cc([N+](=O)[O-])ccc1NCCO)c1ccccc1	-1%	21µM*	-3%	?	?
COc1ccc2c(c1)c1ncnc(N3CCN(Cc4ccc5c(c4)OCO5)CC3)c1n2C	·	·	16µM*	·	·
O=C(/C=N/NC(=O)c1ccccc1Br)c1ccccc1	-28%	i	?	-10%[1.84 µM]	i
COC(=O)C1=C(COc2ccc(C=O)cc2OC)NC(=O)NC1c1cc(C)ccc1C (stereo not drawn)	12%	21µM*	-21%	0%	?
CCCNC(=O)c1ccc(COc2ccc(C(C)(C)C)cc2)o1	?	i	0%	9%	i
COc1cc(CNCCc2ccc(S(N)(=O)=O)cc2)ccc1OCC(=O)NC1CCCCC1	?	?	7%	-1%	?
NC(=O)C1CCN(c2nccc(-c3ccc4c(c3)OCCO4)n2)CC1	·	?	·	·	9.2µM*
CCc1ccc2[nH]c(=O)c(CN(CCN(C)C)C(=S)NCc3ccco3)cc2c1	-5%	i	-14%	-4%	i
Cc1nn(Cc2ccccc2)c(C)c1NC(=O)c1cc(C(C)C)on1	·	i	·	·	i
Cc1ccc(C)c2[nH]c(=O)c(CN(Cc3cccs3)C(=S)NCc3ccco3)cc12	-5%	i	16µM*	·	i
COc1cnc(-c2ccccn2)nc1Sc1cccc(Cl)c1	21µM*	?	?	12µM*	i
Cc1ccc(-n2cc(CN3CCNC(=O)CC3)c(-c3ccc(F)cc3)n2)cc1	-9%	i	-13%	-17%	i
Brc1ccc(-c2nnc(-c3ccccc3)c(N3CCSCC3)n2)cc1	6%	?	?	-3%	i
CC(C)(C)OC(=O)N1CCC(C(=O)Nc2ccc(C(=O)N3CCCCC3)cc2)CC1	?	i	·	-29%[9.22 µM]	i
Cc1cc(C)cc(-c2nnc(SCC(=O)NCC3CCCO3)o2)c1 (stereo not drawn)	-12%	i	·	-7%	i
CC(C)CCNC(=O)C1CCN(S(=O)(=O)c2cccc3nsnc23)CC1	·	i	·	·	i
CC(=O)N1CCCc2ccc(NS(=O)(=O)c3ccccc3)cc21	20%	?	?	6.5µM*	i
CCOC(=O)[C@H](CCc1ccccc1)N[C@@H](C)C(=O)N1[C@H](C(=O)O)C[C@@H]2CCC[C@@H]21	-23%	?	·	-6%	i
Cc1ccc(-n2ncc3c(N4CCN(Cc5ccccc5)CC4)ncnc32)cc1	·	i	·	·	i
Cc1cc(C)c(OCC(=O)Nc2nc(-c3ccccn3)cs2)c(C)c1	-16%	6.5µM*	?	21%	?
CC(=O)Nc1ccc(NC(=O)CCN2C(=O)c3ccccc3C2=O)cc1	0.58µM*	i	1%	-38%	i
COc1ccc(/C=N/Nc2ncnc3scc(-c4ccccc4)c23)cc1OC	?	i	18µM*	?	?
CC(=O)NC(c1cc(Cl)c2cccnc2c1O)C1CC1 (stereo not drawn)	?	16µM*	?	1.3µM*	i
